Measured values reported in PubChem BioAssay AID1159580 (chemical genetic matrix, 2015).
Out of some 5,500 compounds screened, about 2,000 (36%) were called active. Another 18% or so got no clear call; they are omitted. Cut-off read from the data, not from the text of the source: active = normalized growth mostly below about 0.91 (no sharp cut-off); inconclusive = no clear call, values can overlap the other calls; inactive = mostly above about 0.92. This is one part of the list.

Assay: chemical genetic growth profiling, strain panel (AID 1159580);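 note: tested at 20 µM; growth read once vehicle control cultures reached saturation at 30 °C; 1 = growth at the plate median or of vehicle wells; lower values mean less growth of the strain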
Settings: S. cerevisiae deletion strains, growth OD

Measured: normalized growth

CCCN(CCC)[C@@H]1CCc2cccc(O)c2C1
inactive: locus YAL040C, strain CLN3, hits give low values 1.04 | locus YCL061C, strain MRC1 (second series), hits give low values 0.995 | locus YDR150W, strain NUM1, hits give low values 0.989 | locus YDR363W, strain ESC2, hits give low values 0.997 | locus YER002W, strain NOP16, hits give low values 0.977 | locus YGR078C, strain PAC10, hits give low values 0.981 | locus YGR229C, strain SMI1, hits give low values 1.07 | locus YJR075W, strain HOC1, hits give low values 1.02 | locus YMR263W, strain SAP30, hits give low values 1 | locus YMR307W, strain GAS1, hits give low values 1.03 | locus YNL153C, strain GIM3, hits give low values 0.953 | locus YNL175C, strain NOP13, hits give low values 0.998 | locus YNL197C, strain WHI3, hits give low values 0.974 | locus YNL224C, strain SQS1, hits give low values 1 | locus YOR083W, strain WHI5 (second series), hits give low values 1.01 | locus YPL055C, strain LGE1, hits give low values 1.01 | locus YPL241C, strain CIN2, hits give low values 1

CN(C)CC(=O)OC[C@@H](O)[C@@H](O)[C@H](O)[C@@H](O)C(=O)O
inactive: locus YHR030C, strain SLT2, hits give low values 0.956 | locus YHR079C, strain IRE1, hits give low values 0.944 | locus YJL095W, strain BCK1, hits give low values 0.954 | locus YJR066W, strain TOR1, hits give low values 0.924 | locus YLR113W, strain HOG1, hits give low values 0.956 | locus YNL183C, strain NPR1, hits give low values 0.896 | locus YOR231W, strain MKK1, hits give low values 0.964 | locus YPL256C, strain CLN2, hits give low values 0.969
